Measured values taken from PubChem BioAssay AID2117 (The Scripps Research Institute Molecular Screening Center, 2009).
Activity calls are given as the source filed them. The rule behind the calls is not given here.

Test system: VP16
Test: ROR modulator nuclear receptor reporter panel, late-stage follow-up, ROR modulator project, cell-based, luciferase reporter (AID 2117)
Conditions: fold change: ROR/LXR/VP16, max fold change, at 10 µM; inhibition: ROR/LXR/VP16, at 10 µM, stronger effect = higher value

Row | Structure (SMILES) | fold change | inhibition
1 | O=S(=O)(Nc1ccc(C(O)(C(F)(F)F)C(F)(F)F)cc1)c1ccc(Cl)c2nonc12 | 0.61 | 39% (inactive)
2 | O=S(=O)(Nc1ccc(C(O)(C(F)(F)F)C(F)(F)F)cc1)c1cccc2cccnc12 | 1.03 | 0% (inactive)
3 | CC(C)(C)c1ccc(S(=O)(=O)Nc2ccc(C(O)(C(F)(F)F)C(F)(F)F)cc2)cc1 | 0.9 | 10% (inactive)
4 | COc1cccc(S(=O)(=O)Nc2ccc(C(O)(C(F)(F)F)C(F)(F)F)cc2)c1 | 0.91 | 9% (inactive)
5 | O=S(=O)(Nc1ccc(C(O)(C(F)(F)F)C(F)(F)F)cc1)c1cccc2ccccc12 | 0.95 | 5% (inactive)
6 | COC(=O)c1sccc1S(=O)(=O)Nc1ccc(C(O)(C(F)(F)F)C(F)(F)F)cc1 | 0.94 | 6%
